Type in all cases: functional
Assay [1] concerns the target Solute carrier family 2, facilitated glucose transporter member 1 (Homo sapiens) (UniProt P11166). Briefly: ST_JUDE_LEISH: Cytotoxicity at 2uM final concentration against transgenic Leishmania Mexicana promastigotes LmGLUT1 that are glucose transport deficient and complemented with the human glucose transporter GLUT1. Activity is measured by DNA content using SYBR green in vitro.

Assay [2] addresses Hexose transporter 1 (Plasmodium falciparum) (UniProt O97467). As to the kind of experiment: ST_JUDE_LEISH: Cytotoxicity at 2uM final concentration against transgenic Leishmania Mexicana promastigotes LmPfHT that are glucose transport deficient and complemented with the Plasmodium falciparum hexose transporter. Activity is measured by DNA content using SYBR green in vitro.
Assay [3] deals with Glucose transporter (Leishmania mexicana) (UniProt O61059). As to the kind of experiment: ST_JUDE_LEISH: Cytotoxicity at 2uM final concentration against transgenic Leishmania Mexicana promastigotes LmGT2 that are glucose transport deficient and complemented with the L. Mexicana glucose transporter 2. Activity is measured by DNA content using SYBR green in vitro.

Structures are written as SMILES.

Solute carrier family 2, facilitated glucose transporter member 1 (Homo sapiens), sequence (P11166 whole entry): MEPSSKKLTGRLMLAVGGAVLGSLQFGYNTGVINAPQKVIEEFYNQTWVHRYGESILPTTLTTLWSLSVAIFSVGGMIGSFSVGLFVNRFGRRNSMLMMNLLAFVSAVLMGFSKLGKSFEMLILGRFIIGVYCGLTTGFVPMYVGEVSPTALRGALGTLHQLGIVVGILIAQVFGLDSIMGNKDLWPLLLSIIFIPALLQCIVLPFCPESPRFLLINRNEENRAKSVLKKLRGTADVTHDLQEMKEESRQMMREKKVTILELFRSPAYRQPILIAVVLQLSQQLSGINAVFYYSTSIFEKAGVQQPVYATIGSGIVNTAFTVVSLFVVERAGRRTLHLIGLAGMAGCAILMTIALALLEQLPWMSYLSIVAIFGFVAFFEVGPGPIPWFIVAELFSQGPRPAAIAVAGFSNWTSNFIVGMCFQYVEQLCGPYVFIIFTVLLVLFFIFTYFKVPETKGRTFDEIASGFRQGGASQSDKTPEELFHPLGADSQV

By inhibition is commonly meant the relative decrease from the control value, in per cent. Take `COc1ccc2nccc(N3CCC(CCNCc4ccc5c(n4)NC(=O)CS5)CC3)c2n1`: the inhibition in assay [1] is 4.06%; in assay [2] it was 4.8%; in assay [3] it was 7.97%.
For `Oc1cccc(-c2nc(-c3ccccc3)c(-c3ccc4oc5ccc(-c6[nH]c(-c7cccc(O)c7)nc6-c6ccccc6)cc5c4c3)[nH]2)c1` the same measures were 3.36%, 2.88% and 2.11%.
Taken in the same sequence, the figures for `Cc1cccc2nc(-c3ccc(-c4ccc(CN5CCN(CCO)CC5)cc4)cc3)[nH]c12` were 25.5%, 31.3% and 17.5%.
Turning to `O=c1[nH]ccc2nc(N[C@@H]3CCCNC3)nc(Nc3ccc(S(=O)(=O)N4CCOCC4)cc3)c12`, the results for the inhibition in assay [1], in assay [2] and in assay [3] were 0.92%, 2.1% and -0.68%, respectively.
For `CC1(C)N=C(N)N=C(N)N1c1ccc(Oc2ccc(Cl)cc2)c(Cl)c1` the same measures were 0.34%, -1.08% and 2.05%.
For `CCOc1cc(Cc2cnc(N)nc2N)cc(OCC)c1-n1cccc1` the same measures were 5.67%, 5.64% and 1.36%.
For `CCn1c(-c2nc(-c3ccnc(N4CCN(C)CC4)c3)cnc2N)nc2cc(S(C)(=O)=O)ccc21` the same measures were 36.5%, 45.3% and 20.7%.
As to `Cc1cc(C)cc(NC(=S)NCCCCN2CCN(c3cccc(Cl)c3)CC2)c1`, the inhibition was -0.5% in assay [1], -1.31% in assay [2] and -4.65% in assay [3].
Taken in the same sequence, the figures for `c1csc(-c2nc(NCC3CCCO3)ncc2-c2ccsc2)n1` (stereo not given) were 1.71%, 2.71% and 3.35%.
For `Cc1ccn2c(C(=O)N3CCN(c4cccc5c4nc(-c4ccoc4)n5Cc4ccccn4)CC3)c(C)nc2c1` the same measures were 2.33%, 1.01% and -0.49%.
For `Cc1[nH]c(C)c(-c2ccc(-c3cccc(Cl)c3)nc2)c(=O)c1Br` the same measures were 0%, 1.07% and 0.63%.
As for `NCc1cccc(-c2cccc(CNC3CCN(Cc4ccccc4)CC3)c2)c1`, the inhibition in assay [1] is 6.06%; in assay [2] it was 5.41%; in assay [3], -0.37%.
For `Cc1cc(-c2ccc3occ(CCN)c3c2)cnc1N` the same measures were 1.36%, 0.86% and 1.13%.
Turning to `CCC[C@@H]([C@@H](CC(C)C)C(=O)N[C@@H](CCCCNC(=O)c1cccc(OC)c1)C(=O)Nc1nccs1)N(O)C=O`, the values for the inhibition in assay [1], in assay [2] and in assay [3] were 8.94%, 10.2% and 5.1%, respectively.
As to `Cc1ccc(NC(=O)c2ccc(CN3CCCN(Cc4cccc(C#N)c4)CC3)cc2)cc1F`, the inhibition in assay [1] turned out to be 4.02%; in assay [2] it was 2.41%; in assay [3], 2.02%.
Taken in the same sequence, the figures for `O=C(O)c1ccc(-c2c[nH]c3ncc(-c4ccc(Cl)cc4)cc23)cc1` were 0.12%, -0.34% and -0.05%.
For `COc1ccc(S(=O)(=O)N(CC(=O)NN=C(C)c2cccs2)c2cc(C)cc(C)c2)cc1OC` the same measures were 0.78%, 2.03% and -1.17%.
For `CC(CN1CCN(C)CC1)C(=O)Nc1cccc(-c2ccc(-c3nc4cc(C(F)(F)F)ccc4[nH]3)cc2)c1` (stereo not given) the same measures were 5.29%, 4.14% and 5.41%.
As for `O=C(c1cnn(-c2ccccc2)c1C(F)(F)F)N1CCN(c2ccnc3cc(Cl)ccc23)CC1`, the inhibition is 1.81% in assay [1], 1.39% in assay [2] and 2.15% in assay [3].
As to `Cc1ccccc1C1CCN(C2CCC(NC(=O)/C=C/c3ccc(C#N)cc3)CC2)CC1` (stereo not given), the inhibition in assay [1] was 3.43%; in assay [2], 4.49%; in assay [3], 5.03%.
As for `C=CCc1cc(Cc2cnc(N)nc2N)c2ccc(C)nc2c1O`, the inhibition worked out at 2.17% in assay [1], 1.88% in assay [2] and 0.24% in assay [3].
Taken in the same sequence, the figures for `COC(=O)c1cc(C(O)CNC(C)CCCc2ccccc2)ccc1O` (stereo not given) were 0.96%, -0.05% and -0.85%.
For `CC(C)(C(=O)NCCC1CCN(CCCCCNC(=O)/C=C/c2ccc(Cl)c(Cl)c2)CC1)c1ccc(Cl)cc1`, the inhibition came to 5.49% in assay [1], 4.45% in assay [2] and 4.35% in assay [3].
On to `Cc1cc(N2CCC(NS(=O)(=O)c3cccc4cccnc34)CC2)nc(Nc2cccc(C#N)c2)n1`, for which the figures for the inhibition in assay [1], in assay [2] and in assay [3] were 51.5%, 54.4% and 44.4%, respectively.
`COc1ccc2nc3cc(Cl)ccc3c(N)c2c1`: the inhibition was found to be 15.8% in assay [1], 10% in assay [2] and 3.3% in assay [3].
For `CCOc1cc(C)ccc1C1CCN(CCCCNC(=O)c2nc(-c3ccc(C(F)(F)F)cc3)[nH]c2C)CC1`, the values for the inhibition in assay [1], in assay [2] and in assay [3] were 1.65%, 0.72% and -0.05%, respectively.
Taken in the same sequence, the figures for `CC(C)CN1CCCN(Cc2cccc(NC(=O)c3ccc(Cl)c(Cl)c3)c2)CC1` were 10.4%, 10.2% and 4.5%.
`CC[C@H](C)CNC(=O)c1ccnc(-c2cccc(CN(C)C3CCN(C)CC3)c2)c1`: the inhibition in assay [1] stood at 1.42%; in assay [2], 2.4%; in assay [3], 2.59%.
As for `COc1ccc(C2N=C(N)N=C(N)N2OCc2ccccc2)cc1OC` (stereo not given), the values for the inhibition in assay [1], in assay [2] and in assay [3] were 0.67%, 2.45% and 2.49%, respectively.
For `COc1ccc(CC(=O)NC2CCN(c3ccnc4cc(Cl)ccc34)C2)cc1` (stereo not given), the figures for the inhibition in assay [1], in assay [2] and in assay [3] were -0.54%, -0.22% and -0.25%, respectively.
`CC(=O)Nc1ccc2[nH]cc(C3CCN(CC4CCC(NC(=O)/C=C/c5ccc(Cl)c(Cl)c5)CC4)CC3)c2n1` (stereo not given): the inhibition in assay [1] is -0.73%; in assay [2] it was 0.9%; in assay [3] it was -2.32%.
In the case of `O=C(C=Cc1ccc(Cl)c(Cl)c1)NCCCCCN1CCC(CCNC(=O)/C=C/c2ccccc2)CC1`, the results for the inhibition in assay [1], in assay [2] and in assay [3] were 0.55%, 0.26% and 3.1%, respectively.
For the compound `CCN1CCc2c1cc(C(=O)N[C@@H](Cc1ccccc1)[C@H](O)CNC(C)(C)c1cccc(C(F)(F)F)c1)cc2N1CCCCS1(=O)=O`, the inhibition in assay [1] was 5.34%; in assay [2] it was -3.32%; in assay [3], 2.66%.
`Cc1cccc(NC(=S)NC2CCN(CCCCCNC(=O)/C=C/c3ccc(Cl)c(Cl)c3)CC2)c1`: the inhibition was found to be 0.27% in assay [1], 1.13% in assay [2] and 0.99% in assay [3].
Taken in the same sequence, the figures for `N#Cc1ccc(N2CCN(Cc3cccc(-c4ccc(-c5nc6cc(C(F)(F)F)ccc6[nH]5)s4)c3)CC2)nc1` were 0.46%, 1.1% and 0.57%.

Source of the values: ChEMBL document CHEMBL3433997, “St. Jude Leishmania screening dataset” (2016).
